Screening data deposited in PubChem BioAssay by Broad Institute.
The sample as a whole holds a higher share of hits than the screen did.
Tgondii IFNg: inhibitors of Toxoplasma gondii growth with IFN-gamma; Toxoplasma gondii growth in IFN-gamma-treated host cells; stronger effect = lower value; activity change, negative = inhibition, % (no concentration beside the values); hit rate 3.8% among 69,000; in the data active = activity change below about -70%, passing the limit was not always enough;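 note: host cells are HeLa cells infected with Toxoplasma gondii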
Numbers without * were called inactive; i = inactive.

SMILES	Tgondii IFNg
COc1ccc(S(=O)(=O)Nc2cncc(C(=O)NCCc3nc4ccccc4[nH]3)c2)cc1	20
COc1ccc(OC)c(-c2cc(C(N)=O)ccc2C)c1	-76*
c1ccc(-c2nnc(-c3ccccn3)nc2-c2ccccc2)cc1	-103*
Cc1ccsc1[C@@H]1CCN(C(=O)Cn2c(=O)oc3ccccc32)C[C@H]1O	6
Cc1ccc(-c2nc(CSc3nc4c(=O)[nH]cnc4n3-c3ccc(C)cc3)c(C)o2)cc1	-95*
O=C(C1CC1)N1CCc2cc(-c3csc(C4CC4)n3)ccc21	-112*
CCOCC(=O)N1C[C@@H]2CN(c3cnccn3)CC[C@H]2C1	-53
CC1=NN(C2CCS(=O)(=O)C2)C(=O)C1(Sc1ccccc1)Sc1ccccc1 (stereo not given)	-93*
CC(C)N(C)Cc1cc(=O)n2c(n1)CN(C(=O)c1cnccn1)CCC2	4
CCn1c(-c2cc(NC(=O)c3cncc(Br)c3)n[nH]2)cc2c(OC)cccc21	-97*
C=C1C2(C(=O)N(Cc3cccnc3)Cc3ccccc3OC)CCC(C2)C1(C)C (stereo not given)	-6
OC(c1cc(C(F)(F)F)nc2c(C(F)(F)F)cccc12)C1CCCCN1 (stereo not given)	-80*
Cc1cc2oc(=O)cc(C)c2cc1NC(=O)c1sc(C(C)C)nc1C	3
COCCN1CCC2(CC1)CN(CCn1cccn1)C(=O)CO2	2
CCOC(=O)Cn1nc(C)c(NC(=O)c2cc(OC)cc(OC)c2)c1C	-3
O=C(NO)c1ccccc1O	-9
CC(C)CC(=O)Nc1ccc(S(=O)(=O)N2CCC3(CC2)Nc2ccccc2-n2cccc23)cc1	1
Cc1ccc(S(=O)(=O)NC(=O)c2ccccc2)cc1	-23
CCN(CC)C(=O)c1cc(=O)n(CC(=O)Nc2cc(C)ccc2C)c2ccccc12	1
CC(NC(=O)C12CC3CC(CC(O)(C3)C1)C2)c1ccc2c(c1)CCCO2 (stereo not given)	-7
CCCNC(=O)c1cc(-c2csc(C(C)C)n2)n2ccccc12	-4
Cc1cc(C)c2c(=O)nc(SCc3nc(-c4ccccc4)oc3C)n(C3CC3)c2n1	196
CCn1cc(CN2CCN(C(=O)c3cc4c(F)cccc4[nH]3)CC2)c(C)n1	-108*
O=C(NCc1nc(Cc2cccs2)no1)c1cccc2ccnn12	-53
CN(C)C1CCN(Cc2ccc(C(=O)Nc3ccc4c(cnn4C)c3)cc2)C1 (stereo not given)	79
SMILES	Tgondii IFNg
COc1cc2cc(C)c(SCC(=O)N3CC(=O)Nc4ccccc43)nc2cc1OC	9
COc1ccc(CN(C(=O)c2ccc(C)cc2)C2(C(=O)NCc3ccccc3)CCN(C(C)=O)CC2)cc1	-36
O=C1NC(C(=O)N2CC(c3cccnc3)C2)Cc2ccccc21 (stereo not given)	-3
Cc1ccccc1NC(=O)c1c(O)c2cccnc2n(-c2ccccc2)c1=O	50
COc1cccc(C#Cc2ccc3c(c2)O[C@@H](CN(C)C(=O)CN2CCOCC2)[C@@H](C)CN([C@H](C)CO)S3(=O)=O)c1	-42
Cc1ccc(C)c(S(=O)(=O)NCCc2sc(-c3cccc(F)c3)nc2C)c1	-32
CCN1c2cc(C)ccc2-n2cccc2C12CCN(C(=O)Nc1ccccc1C)CC2	15
COC(=O)CSC(=O)NC(=O)c1ccccc1Oc1ccc(Cl)cc1Cl	-92*
O=C(N[C@@H](CO)[C@H](O)c1ccc([N+](=O)[O-])cc1)C(Cl)Cl	-8
CCOC(=O)c1c(-c2cccs2)csc1NC(=O)c1cc2ccccc2oc1=O	-7
CC12CCC3c4ccc(O)cc4CCC3C1CCC2=O (stereo not given)	-63
CC(C)CCN1c2nc(Nc3cc(F)c(O)c(F)c3)ncc2N(C)C(=O)C1C (stereo not given)	-84*
CN(Cc1nccn1Cc1ccccc1)C(=O)c1ccc(=O)n(C)c1	0
COc1ccc(-c2ccc(C(=O)N3CCC(Oc4ccc(F)cc4)CC3)c(=O)[nH]2)cc1	-68
COc1cccc(NC(=O)Nc2ccc3c(c2)C(=O)N(C)C[C@@H](OC)[C@H](C)CN[C@H](C)CO3)c1	20
COc1ccc(OC)c(-n2c(/C=C/c3ccc4c(c3)OCO4)nc3ccccc3c2=O)c1	19
Brc1c(NC2=NCCN2)ccc2nccnc12	11
CCNc1ncc(CN2CCN(C)C3(CCN(C(=O)COC)CC3)C2)cn1	-35
COc1ccc(Nc2nc(-c3nnc(-c4cccc(C)c4)o3)nc3ccccc23)cc1OC	i
O=c1[nH]c2ccccc2c(O)c1-c1nc(-c2ccc(Br)cc2)no1	27
CC(C)CN1CCC(N2CCN(c3cc(N)nc(N)n3)CC2)CC1	-6
CC12CCC3c4ccc(OC(=O)c5ccccc5)cc4CCC3C1CCC2O (stereo not given)	-53
O=C(c1ccc(F)cc1)N1CCN(Cc2ccccc2)CC(O)(Cn2cncn2)C1 (stereo not given)	41
CN1C(=O)CCc2cc(NC(=O)c3cc(F)cc(F)c3)ccc21	186
Cc1cnc(-n2cnnc2)c(-c2ccc(S(C)(=O)=O)cc2)c1	2
CO[C@@H]1CN(C)C(=O)c2cc(NC(=O)c3ccc(Oc4ccccc4)cc3)ccc2OC[C@H](C)NC[C@H]1C	-122*
